Assay outcomes: PubChem, National Center for Advancing Translational Sciences (NCATS)
Sm TGR block – qHTS Assay for the Inhibitors of Schistosoma Mansoni Peroxiredoxins; Potency, µM (doses to about 114 µM), hits mostly inhibitors; purified TGR, DTNB reduction, TNB absorbance 405 nm; 360,000 tested, 3% active; Schistosoma mansoni thioredoxin glutathione reductase (TGR), Q962Y6; AID 485364, 2010; further: nearly all actives have a fitted effect of over 60% in size
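TGR 20 nM + NADPH 100 uM (dispensed conc.), cpd preinc 15 min RT; start with NADPH (500 uM addition) then DTNB (15 mM addition). Kinetic TNB absorbance, 405 nm filter. Four-parameter Hill fit across titration.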
Shiga inhibitor – A qHTS for Small Molecule Inhibitors of Shiga Toxin | Vero cells, Shiga toxin protein synthesis inhibition reporter | 290,000 tested, 9.2% active | inhibition, % at 38.7 µM; in the data active means inhibition mostly above about 28%, no sharp cut-off; inactive means mostly below about 43%
Giardia FBPA inh-1 – qHTS Assay for Inhibitors of Fructose-1,6-bisphosphate Aldolase from Giardia Lamblia | Potency, µM (series often up to 59.6 µM), most hits filed as inhibitors | purified Giardia FBPA | 290,000 tested, 0.71% active; further: nearly all actives have a fitted effect of over 55% in size
Target sequence (A8B2U2 whole entry, looked up): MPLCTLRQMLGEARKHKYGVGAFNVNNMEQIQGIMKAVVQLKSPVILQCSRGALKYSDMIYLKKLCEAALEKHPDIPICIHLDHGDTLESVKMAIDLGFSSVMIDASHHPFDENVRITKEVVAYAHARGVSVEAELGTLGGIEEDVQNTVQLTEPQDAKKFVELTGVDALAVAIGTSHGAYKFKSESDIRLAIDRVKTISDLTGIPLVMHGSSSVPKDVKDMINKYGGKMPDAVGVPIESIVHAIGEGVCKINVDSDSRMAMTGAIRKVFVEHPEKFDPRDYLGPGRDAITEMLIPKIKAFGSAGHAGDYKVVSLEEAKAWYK
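Giardia FBPA (40 nM reagent) was preincubated 10 min at RT with compound (up to 57.5 uM final), then substrate plus GAPDH/TPI/NAD/arsenate coupling system with diaphorase/resazurin was added; resorufin fluorescence (525/598 nm) was read after 20 min.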
Cycloheximide cs – Cycloheximide Counterscreen for Small Molecule Inhibitors of Shiga Toxin. max response, %. cell reporter, cycloheximide protein synthesis inhibition counterscreen. 300,000 tested, 12% active. AID 2314, 2010; in the data active means max response mostly above about 13%, no sharp cut-off; inactive means mostly below about 14%; further: read at 38.3 µM for the half of the compounds with a filed dose
LmPK inhibitor – qHTS Assay for Inhibitors of Leishmania Mexicana Pyruvate Kinase (LmPK). 290,000 tested, 0.37% active. purified LmPK, Kinase-Glo ATP luminescence, 1 h. AID 1721, 2009. Potency, µM (titrated, usually from 57.5 µM), actives largely listed as inhibitors
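ATP generated from ADP (0.1 mM) and PEP (0.5 mM) by 0.1 nM LmPK over 1 h at room temperature (pH 7.2 imidazole buffer) was detected by coupled luciferase luminescence. Values were normalized to uninhibited and no-enzyme wells.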
Tb PYK inh – qHTS of Trypanosoma Brucei Inhibitors; 410,000 tested, 0.12% active; TbPYK enzyme, Kinase-Glo Plus ATP luminescence, 45 min; pyruvate kinase (Trypanosoma brucei), Q57TT1; Potency, µM (doses to about 76.8 µM), most hits filed as inhibitors; further: nearly all actives have a fitted effect of over 50% in size
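ADP (130 uM final) triggers the TbPYK reaction after compound addition; incubation is 45 min at room temperature. Kinase-Glo Plus is then added and luminescence imaged. Normalized data are fitted to concentration-effect curves.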
Giardia growth – qHTS Assay for Inhibitors of Fructose-1,6-bisphosphate Aldolase from Giardia Lamblia: Giardia lamblia growth inhibition. AID 2785, 2010. Potency, µM (titrated, usually from 57.5 µM), hits mostly inhibitors. 1,500 tested, 5% active. shares compounds with Giardia FBPA inh-1. Giardia lamblia trophozoite growth inhibition;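 further: trophozoites exposed to compound for 48 h at 37 °C; nearly all actives have a fitted effect of over 70% in size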
Mammal cell tox – qHTS Assay for Inhibitors of Fructose-1,6-bisphosphate Aldolase from Giardia Lamblia: Mammalian cellular toxicity; shares compounds with Giardia FBPA inh-1; mammalian cell viability counter-screen, qHTS; Potency, µM (doses to about 57.5 µM), hits mostly inhibitors; 1,500 tested, 4% active; AID 2786, 2010;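 further: Chinese hamster ovary cells used as mammalian cytotoxicity surrogate; viability measured as cellular ATP by luminescence; compound exposure lasted 48 h before reading; nearly all actives have a fitted effect of over 60% in size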
Giardia FBPA inh-2 – qHTS Assay for Inhibitors of Fructose-1,6-bisphosphate Aldolase from Giardia Lamblia: Primary screen confirmation; 1,500 tested, 5% active; purified Giardia aldolase enzyme activity, qHTS; Potency, µM (titrated, usually from 57.5 µM), hits mostly inhibitors; shares compounds with Giardia FBPA inh-1; AID 2787, 2010; further: nearly all actives have a fitted effect of over 45% in size
Rabbit FBPA inh – qHTS Assay for Inhibitors of Fructose-1,6-bisphosphate Aldolase from Giardia Lamblia: Rabbit FBPA Selectivity. Potency, µM (top dose mostly 57.5 µM), hits mostly inhibitors. Rabbit muscle FBPA enzyme inhibition, selectivity counter-screen. 1,500 tested, 4% active. AID 2794, 2010. shares compounds with Giardia FBPA inh-1; further: nearly all actives have a fitted effect of over 60% in size
Target sequence (P00883 whole entry, looked up): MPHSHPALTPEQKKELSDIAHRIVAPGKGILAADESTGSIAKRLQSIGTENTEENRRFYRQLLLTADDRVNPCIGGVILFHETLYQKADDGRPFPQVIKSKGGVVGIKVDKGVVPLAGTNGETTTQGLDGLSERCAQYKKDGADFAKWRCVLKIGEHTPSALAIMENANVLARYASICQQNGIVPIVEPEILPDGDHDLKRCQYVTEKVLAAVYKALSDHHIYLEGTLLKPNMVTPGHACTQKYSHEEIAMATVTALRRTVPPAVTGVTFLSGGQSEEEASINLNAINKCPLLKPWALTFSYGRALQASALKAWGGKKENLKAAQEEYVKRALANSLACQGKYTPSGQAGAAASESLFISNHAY
GAPDH coupling – qHTS Assay for Inhibitors of Fructose-1,6-bisphosphate Aldolase from Giardia Lamblia: Coupling assay counterscreen confirmation; shares compounds with Giardia FBPA inh-1; 1,500 tested, 6% active; AID 2795, 2010; GAPDH coupling enzyme counterscreen, biochemical, qHTS; Potency, µM (titrated, usually from 57.5 µM), actives largely listed as inhibitors; further: nearly all actives have a fitted effect of over 55% in size
A number is an active result; i = inactive; ? = inconclusive; nt = no result given; [ ] = remark or other dose. The full list was thinned out, with hits kept by preference. Unless noted, the call rests on the fitted dose curve; in most records, active means well fitted curve in the direction sought with a large enough effect; inconclusive means small, poorly fitted or top-dose-only effect, or another doubt; inactive means no such curve, though single readings can be large; an effect the other way counts as inactive or inconclusive.

SMILES	Sm TGR block	Shiga inhibitor	Giardia FBPA inh-1	Cycloheximide cs	LmPK inhibitor	Tb PYK inh	Giardia growth	Mammal cell tox	Giardia FBPA inh-2	Rabbit FBPA inh	GAPDH coupling
O=P(O)(O)CP(=O)(O)O	i	i	6.3µM	i	i	i	i	i	i	i	i
O=C(NNC(=O)c1cnccn1)c1ccc(Cl)cc1	i	i	13µM	22	i	i	i[10.4 µM]	i	i	i	i
CCOc1ccc(CN(C)C(=O)CCc2ccc(S(=O)(=O)N3CCCCCC3)cc2)cc1	i	nt	nt	nt	nt	i	nt	nt	nt	nt	nt
Cc1cc(N/N=C(/CCC(=O)O)C(=O)O)nc2ccccc12	i	i	16µM	i	i	i	i[10.4 µM]	i	i	i	?
NS(=O)(=O)c1ccc(NC(=S)NC2CCCCC2)cc1	nt	i	10µM	i	i	?	i	?	40µM	?	40µM
Cc1ccc(N)c(Cl)c1	nt	i	i	i	nt	nt	nt	nt	nt	nt	nt
CCNC(=S)N/N=C/c1ccc(C(=O)O)cc1	i	i	18µM	i	?	i	i[10.4 µM]	i	i	i	i
O=C(Nc1nc(-c2ccccn2)cs1)c1ccco1	32µM	89	16µM	54	i	i	?	40µM	i	i	i
S=c1nc[nH]c2c1ncn2C1CCCC1	i	i	4µM	i	i	?	i	i	i	i	i
COCCNC(=O)CNC(c1ccccc1)c1ccccc1	i	i	20µM	i	i	nt	i	i	i	i	i
Cc1ccnc2nc(C(=O)Nc3nc(-c4ccccn4)cs3)nn12	i	i	16µM	i	i	i	?	i	i	i	i
Cc1[nH]n(-c2ccccc2)c(=O)c1/C=N/O	i	i	16µM	i	i	i	?	i	i	i	i
CN1CCN(c2ncc3ncc(=O)n(Cc4cccs4)c3n2)CC1	nt	nt	i	nt	nt	i	nt	nt	nt	nt	nt
CSCC[C@H](NC(=O)[C@H](CC(C)C)NC(=O)[C@@H](Cc1cnc[nH]1)NC(=O)[C@H](Cc1ccccc1)NC(=O)[C@@H](Cc1ccccc1)NC(=O)[C@@H](N)Cc1ccc(O)cc1)C(N)=O	nt	i	i	i	nt	nt	nt	nt	nt	nt	nt
O=C1CC(NCc2ccc(F)cc2)C(=O)N1c1ccccc1 (stereo not drawn)	nt	i	i	i	i	i	nt	nt	nt	nt	nt
CCOc1ccc(-c2cc(-c3nc(-c4cc(OC)c(OC)c(OC)c4)no3)[nH]n2)cc1	i	nt	nt	nt	nt	i	nt	nt	nt	nt	nt
Cc1cc(O)c(C(C)C)cc1Cl	nt	i	i	i	nt	i	nt	nt	nt	nt	nt
Cc1ccc(S(=O)(=O)N2CCN(CCc3ccccc3)CC2)c(C)c1	i	i	20µM	i	i	i	i	i	i	i	i
CCOc1ccc(/C=N/Nc2nc(=O)[nH]nc2C)cc1OC	i	34	20µM	32	i	i	?	i	i	i	i
O=C(CCN1CCc2ccccc2C1)Nc1ccccc1	i	i	16µM	i	i	i	i	i	i	i	i
COc1ccc(-c2n[nH]c(=S)n2Cc2ccccc2)cc1OC	?	i	i	i	?	?	nt	nt	nt	nt	nt
CCN(CCCNC(=O)c1nn(-c2ccc(OC)cc2)c(=O)c2c1c1ccccc1n2C)c1cccc(C)c1	i	nt	nt	nt	nt	i	nt	nt	nt	nt	nt
Cc1ccc(Nc2cc(C)c3c(O)cccc3n2)cc1C	i	76	?	46	i	i	i	i	?	?	21µM
Cc1ccc(C2/C(=C(/O)c3ccc(Br)cc3)C(=O)C(=O)N2Cc2ccco2)o1 (stereo not drawn)	7.9µM	i	20µM	i	i	i	?	i	i	i	i
Cc1cccc(NC(=S)Nn2cnnc2)c1C	nt	i	7.9µM	38	i	i	?	i	i	i	i
SMILES	Sm TGR block	Shiga inhibitor	Giardia FBPA inh-1	Cycloheximide cs	LmPK inhibitor	Tb PYK inh	Giardia growth	Mammal cell tox	Giardia FBPA inh-2	Rabbit FBPA inh	GAPDH coupling
O=C(CCn1c(=O)oc2ccccc21)NCCN1CCc2ccccc2C1	i	i	16µM	i	i	i	i[10.4 µM]	i	i	i	i
COc1cc(/C=N\Nc2nncn2N)ccc1OC(C)=O	?	i	25µM	17	i	i	i	i	?	?	?
Cc1ccc(NC(=O)CN2CCC(NC(=O)c3ccccc3F)CC2)cc1C	i	i	18µM	i	i	i	?	i	i	i	i
Cc1ccc(-c2cc(-c3ccccc3O)nc(N/N=C/c3cccnc3)n2)cc1	i	i	i	i	i	i	nt	nt	nt	nt	nt
CCOC(=O)c1ccc(N2CSC3=C(C#N)C(c4cccs4)CC(=O)N3C2)cc1 (stereo not drawn)	i	i	20µM	i	i	?	i	i	i	i	i
CC(=O)N1CCOc2cc(S(=O)(=O)NCc3ccc(C)cc3)c(Cl)cc21	i	nt	nt	nt	nt	i	nt	nt	nt	nt	nt
Cc1c(Cl)cccc1NC(=O)CC(Cc1ccccc1)C(=O)O (stereo not drawn)	i	i	i	i	i	i	nt	nt	nt	nt	nt
O=c1cnnc(N/N=C/C2CC=CCC2)[nH]1 (stereo not drawn)	i	i	20µM	i	i	i	?	i	i	i	i
O=C(NCCCNC(=O)c1ccco1)c1ccc(F)cc1	i	i	i	i	i	i	nt	nt	nt	nt	nt
CC(=O)N1CCC2(CC1)CN(Cc1ccc(C#N)cc1)C2	nt	nt	i	nt	nt	i	nt	nt	nt	nt	nt
O=C(NNC(=O)c1ccc(Cl)cc1Cl)c1cnccn1	i	i	20µM	i	i	i	8.9µM	i	i	i	i
CC(=O)Nc1nc(C)nc(-c2ccccc2)c1C(C)=O	i	i	16µM	i	i	i	i	i	i	i	i
CCn1c(C)nc([N+](=O)[O-])c1C(=O)O	i	i	i	i	i[11.5 µM]	i	nt	nt	nt	nt	nt
N[C@@H](CSS(=O)(=O)O)C(=O)O	nt	nt	?	nt	nt	nt	i	i	22µM	14µM	22µM
CC(C)n1c(=S)[nH]c2c1c(=O)[nH]c(=O)n2C	i	i	16µM	i	i	?	i[10.4 µM]	i	i	i	i
CCc1cccc(OCC(=O)Nc2ccc(S(=O)(=O)Nc3cc(C)nc(C)n3)cc2)c1	i	nt	nt	nt	nt	i	nt	nt	nt	nt	nt
COc1ccc(CNc2ncc(-c3ccc(F)cc3)n2C)c2ccccc12	i	i	?	i	i	i	nt	nt	nt	nt	nt
